Whole data set: some 33,000 sequences, median “E-score (-0.5 to 0.5)” near -8e-05, cut for the highest 2% near 0.23. The sample as a whole holds a higher share of the highest values than the screen did.
Target: T1, Nrg2 (UniProt P38082)
T1 sequence: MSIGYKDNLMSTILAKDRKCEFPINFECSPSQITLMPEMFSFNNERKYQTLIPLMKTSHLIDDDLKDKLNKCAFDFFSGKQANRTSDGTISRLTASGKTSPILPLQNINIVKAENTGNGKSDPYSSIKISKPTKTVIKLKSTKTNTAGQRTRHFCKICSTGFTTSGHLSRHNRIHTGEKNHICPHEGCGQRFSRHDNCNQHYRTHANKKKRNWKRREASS
Assay: PBM E-score (8-mer binding enrichment) (E-score (-0.5 to 0.5)); higher = stronger / more preferred TF binding
Settings: protein concentration: 100 nM; construct: GST-full length
Description: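 Universal 'all 10-mer' protein binding microarrays (Agilent AMADID 015681) probed with GST-tagged S. cerevisiae TFs (full-length or DBD) made by in vitro transcription/translation (PURExpress), about 100-200 nM. Bound TF was detected with fluorescent anti-GST. Each ungapped 8-mer (which stands for itself and its reverse complement) is scored by the PBM enrichment score (E-score), a modified Wilcoxon-Mann-Whitney statistic from -0.5 to +0.5, computed with the Universal PBM Analysis Suite. Scale: above 0.35 generally sequence-specific binding.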

Row | Sequence | PBM E-score
1 | AAAGATAA | 0.112
2 | AAAGGGTC | 0.318
3 | AACACTAT | 0.252
4 | ATCCCGCA | 0.08
5 | AATCCTGC | -0.00651
6 | TATCCCAA | -0.005
7 | GCAATACA | 0.298
8 | AGGCTAGC | -0.223
9 | AACGGCGT | -0.11
10 | CACGATAC | -0.129
11 | CAGTACGA | 0.206
12 | ATTCGGGG | 0.243
13 | ATAAATCA | 0.0708
14 | AATATAGC | 0.0275
15 | ATTGTTAA | 0.0152
16 | AGAATCAA | 0.103
17 | ATACAAAT | 0.173
18 | ATAATACG | 0.18
19 | GCCGCAAA | 0.157
20 | AAAGGTCC | 0.0985
21 | CGGCTTGC | 0.237
22 | TAATGATA | 0.243
23 | CCAACCCA | -0.242
24 | ATGATGAA | 0.31

Row | Sequence | PBM E-score
25 | AAGGGTAG | 0.0465
26 | ACCCTAGC | 0.0587
27 | AGGACCCT | 0.369
28 | ACGGAACA | 0.0339
29 | CTCTAGCC | -0.283
30 | AATCATTA | 0.0429
31 | CCCCTCCC | -0.102
32 | ATTTATCC | 0.247
33 | CAATATTC | 0.0479
34 | CGCGGGGC | 0.0564
35 | GTAGGTAA | 0.00715
36 | ATAGGGGG | -0.364
37 | GAATTCCA | 0.188
38 | CCCATACG | -0.0789
39 | AAGTAAGG | 0.159
40 | CAGTTGGA | -0.00944
41 | TCCGTACA | 0.146
42 | AGTTTCGA | 0.0135
43 | GAAGAGAA | -0.0264
44 | GAGTAAGA | -0.0102
45 | ATTTCGCC | 0.0633
46 | AAATTCGG | 0.205
47 | AGAGGACG | -0.0944
48 | TGAATTAA | 0.273

Row | Sequence | PBM E-score
49 | CTTCGTCC | -0.114
50 | TCAACGGA | -0.0313
51 | GGTTGCAA | 0.111
52 | AGCGATCG | 0.24
53 | CCTATATA | 0.0688
54 | AACGTCAC | -0.00893
55 | CAAAGCAG | 0.0557
56 | AACAGATG | -0.0815
57 | GTAACTAC | 0.0907
58 | GCGCACGA | 0.238
59 | CCAATACG | -0.165
60 | ATATTAAT | 0.286
61 | ACTCAGGA | -0.067
62 | CACGCGAA | -0.135
63 | GACTACGC | -0.187
64 | GGTCTACA | -0.0592
65 | ACTATATA | 0.23
66 | CATAGTCG | -0.0054
67 | AAGGGAGC | -0.187
68 | AAAGCAAA | 0.102
69 | CTGGTGGC | 0.00474
70 | CATATAAG | 0.0579
71 | TTATATAA | 0.192
72 | ACAGCTTC | -0.102

Row | Sequence | PBM E-score
73 | AGTTCTAG | -0.0512
74 | ATATAGTG | 0.241
75 | AATAAAGT | 0.252
76 | CCTTCGCC | -0.31
77 | AAAAGCGG | -0.12
78 | GCCCCTTA | 0.114
79 | AACAGGGC | 0.283
80 | ATATCGAT | 0.213
81 | ACATAAAC | 0.0128
82 | AAATATAC | 0.0852
83 | CTTCGTTC | -0.00176
84 | GCTATATA | 0.0573
85 | TATGCAAA | -0.0899
86 | CCATAGGG | 0.00266
87 | AATTAATT | -0.112
88 | ATCTAACC | 0.0422
89 | GCCCTGCA | 0.044
90 | GTGGAATA | -0.013
91 | CCAACACG | 0.0552
92 | TAATAAGA | 0.0444
93 | AGGTCGGG | -0.142
94 | AGCCCTGA | 0.0189
95 | GGGGACCC | 0.143

From the supplement of paper PMC3334620
